“And” between values parts separate entries of the source, which are not always exact repeats. Equal entries are not always repeated. Inconclusive results are not listed. Entries that show only a call come without a potency. Some compounds were tested as several samples or in several runs, with calls that do not always agree. Unmarked numbers belong to inactive results. The source made the active and inactive calls. Calls follow the shape of the full dose curve.
Potency is read from the fitted curve at half-maximal effect.

For this experiment, the target named is Progesterone receptor (Homo sapiens) (UniProt P06401). The experiment can be described thus: qHTS assay to identify small molecule agonists of the progesterone receptor (PR) signaling pathway (AID 1346784). Also: nearly all actives have a fitted effect of over 30% in size. The conditions noted are these: PR-UAS-bla HEK293T, beta-lactamase FRET ratio, 16 h; series mostly up to 92.4 µM. An excerpt: U.S. Tox21 Program National Center for Advancing Translational Sciences [NCATS] NIH Chemical Genomics Center [NCGC] U.S. Environmental Protection Agency [EPA] National Institutes of Environmental Health Sciences [NIEHS] National Toxicology Program [NTP] U.S. Food and Drug Administration [FDA] […] Endocrine disrupting chemicals (EDCs) and their interactions with steroid hormone receptors like PR causes disruption of normal endocrine function. To identify the compounds that activate PR signaling, a PR-UAS-bla GripTite cell line i.e. PR-UAS-bla HEK 293T (Invitrogen, Carlsbad, CA, USA) containing a beta-lactamase reporter gene under the control of an Upstream Activator Sequence (UAS) was used to screen Tox21 10K compound library.
Sequence of Progesterone receptor (Homo sapiens) (P06401 whole entry, looked up): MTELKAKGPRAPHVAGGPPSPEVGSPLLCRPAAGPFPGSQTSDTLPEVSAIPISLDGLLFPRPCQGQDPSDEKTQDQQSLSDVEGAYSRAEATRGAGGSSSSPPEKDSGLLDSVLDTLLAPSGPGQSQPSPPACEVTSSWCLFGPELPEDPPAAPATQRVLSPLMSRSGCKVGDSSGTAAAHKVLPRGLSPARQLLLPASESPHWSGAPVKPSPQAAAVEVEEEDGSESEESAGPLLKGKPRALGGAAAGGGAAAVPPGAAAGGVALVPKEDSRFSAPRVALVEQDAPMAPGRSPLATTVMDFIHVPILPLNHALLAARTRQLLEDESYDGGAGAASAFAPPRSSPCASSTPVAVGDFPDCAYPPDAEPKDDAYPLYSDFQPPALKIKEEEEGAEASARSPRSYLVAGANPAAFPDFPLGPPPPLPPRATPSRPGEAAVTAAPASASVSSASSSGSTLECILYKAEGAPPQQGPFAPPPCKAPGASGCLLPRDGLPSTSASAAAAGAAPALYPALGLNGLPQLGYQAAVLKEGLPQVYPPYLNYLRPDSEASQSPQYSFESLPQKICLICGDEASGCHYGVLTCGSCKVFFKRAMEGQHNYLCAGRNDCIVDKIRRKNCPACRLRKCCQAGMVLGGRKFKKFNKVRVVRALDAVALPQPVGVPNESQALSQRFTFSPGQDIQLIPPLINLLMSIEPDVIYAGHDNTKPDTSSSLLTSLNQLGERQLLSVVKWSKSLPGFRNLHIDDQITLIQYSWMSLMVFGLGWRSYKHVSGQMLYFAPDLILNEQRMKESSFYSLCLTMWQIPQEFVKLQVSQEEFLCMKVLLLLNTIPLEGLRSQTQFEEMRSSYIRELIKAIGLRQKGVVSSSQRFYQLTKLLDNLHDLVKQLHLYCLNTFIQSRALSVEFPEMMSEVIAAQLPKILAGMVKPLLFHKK
Tox21 Assay Protocol Summary: PR-UAS-bla HEK 293T cells were dispensed at 3,000 cells/5 uL of assay medium containing 2% charcoal stripped FBS per well into black wall/clear-bottom 1536-well plates using a Multidrop Combi (ThermoFisher Scientific, Waltham, MA) dispenser. After the assay plates were incubated at a 37C and 5% CO2 for 6hr, 23 nL of compounds dissolved in DMSO, positive controls or DMSO only was transferred to the assay plate by a Pintool station (Kalypsys, San Diego, CA). The plates were incubated at 37C and 5% CO2 for 16hr. Then 1 uL of LiveBLAzer B/G FRET substrate was added using a BioRAPTR FRD (Flying Reagent Dispenser, Aurora Discovery, San Diego, CA). After the plates were incubated at room temperature for 2 hours, fluorescence intensity was measured by an Envision plate reader (PerkinElmer, Shelton, CT).
On the technique in general: Quantitative high-throughput screening tests each substance at several concentrations.
Regarding `C[N+](C)(C)CCO`, the Potency entry was “inactive”.

On to `C[C@]12CC[C@@H]3c4ccc(O)cc4CC[C@H]3[C@@H]1CC[C@H]2O`, for which the Potency result is “inactive”.

With `O=S1(=O)CCCO1`, the Potency result is “inactive”.

Take `C=C[C@@]1(C)CC(=O)[C@]2(O)[C@@]3(C)[C@@H](O)CCC(C)(C)[C@@H]3[C@H](O)[C@H](OC(C)=O)[C@@]2(C)O1`: the Potency entry is “inactive”.

In the case of `CCCN1C=CN(C)C1`, the Potency result is “inactive”.

With `NCCOCCO`, the Potency result is “inactive”.

On to `O=C1CCc2ccccc2O1`, for which the Potency result is “inactive”.

Consider `COc1ccc2nc(N)sc2c1`, for which the Potency result is “inactive”.

Turning to `C=C[Si](OCCOC)(OCCOC)OCCOC`, the Potency result is “inactive”.

With `c1ccc2ncccc2c1`, the Potency result is “inactive”.

As for `CC(C)(Oc1ccc(Cl)cc1)C(=O)O`, the Potency entry was “inactive”.

In the case of `CCCOCCO`, the Potency result is “inactive”.

For `CC(=O)OC(C)C`, the Potency entry was “inactive”.

For the compound `c1ccc2c(c1)ccc1cc3c(ccc4ccccc43)cc12`, the Potency entry was “inactive”.

On to `OCCNCCO`, for which the Potency result was “inactive”.

`COc1cc([C@H]2Oc3cc([C@H]4Oc5cc(O)cc(O)c5C(=O)[C@@H]4O)ccc3O[C@@H]2CO)ccc1O`: the Potency entry was “inactive”.

For `COc1ccc(-c2coc3cc(O)cc(O)c3c2=O)cc1`, the Potency result was “inactive”.

As to `CC1(C)NC(=O)N(c2ccc([N+](=O)[O-])c(C(F)(F)F)c2)C1=O`, the Potency result is “inactive”.

Turning to `Cc1cccc(Nc2ccccc2C(=O)O)c1C`, the Potency result was “inactive”.

For the compound `CC(=O)[C@H]1CC[C@H]2[C@@H]3CC=C4C[C@@H](O)CC[C@]4(C)[C@H]3CC[C@]12C`, the Potency was 4.85 µM (active).

Turning to `CC1(C)C(C=C(Cl)Cl)C1C(=O)OCc1cccc(Oc2ccccc2)c1` (stereo not given), the Potency entry was “inactive”.

On to `C=CCOC(=O)C(=C)C`, for which the Potency entry was “inactive”.

Turning to `CN(C)CCCN1c2ccccc2Sc2ccc(Cl)cc21`, the Potency entry was “inactive”.

On to `CC(=O)[C@@]1(O)CC[C@H]2[C@@H]3C[C@H](C)C4=CC(=O)C=C[C@]4(C)[C@@]3(F)[C@@H](O)C[C@@]21C`, for which the Potency is 61.1 nM (active) and 168 nM (active).

Regarding `CC(=O)Oc1ccc(C(c2ccc(OC(C)=O)cc2)c2ccccn2)cc1`, the Potency entry is “inactive”.

For the compound `Clc1ccc(Sc2cc(Cl)c(Cl)cc2Cl)cc1`, the Potency entry was “inactive”.

On to `Cc1ccc([N+](=O)[O-])c(C)c1`, for which the Potency result is “inactive”.

As to `COC(=O)CC(=O)OC`, the Potency result was “inactive”.

As to `CCCCCCCCCCCCCO`, the Potency result was “inactive”.

`O=Cc1ccccc1C=O`: the Potency entry was “inactive”.

`CCC(=O)O[C@H]1[C@H](O[C@@H]2[C@@H](C)[C@H](O[C@H]3C[C@@](C)(OC)[C@@H](O)[C@H](C)O3)[C@@H](C)C(=O)O[C@H](CC)[C@@](C)(O)[C@H](O)[C@@H](C)C(=O)[C@H](C)C[C@@]2(C)O)O[C@H](C)C[C@@H]1N(C)C`: the Potency result is “inactive”.

On to `O=C1OC2(c3ccccc31)c1cc(I)c(O)c(I)c1Oc1c2cc(I)c(O)c1I`, for which the Potency entry is “inactive”.

In the case of `ClC/C=C/CCl`, the Potency entry is “inactive”.

For the compound `C/C=C/C(=O)N(CC)c1ccccc1C`, the Potency result was “inactive”.

Consider `O=C(O)COCCN1CCN(C(c2ccccc2)c2ccc(Cl)cc2)CC1` (stereo not given), for which the Potency entry is “inactive”.

Take `c1ccc2c(c1)[nH]c1ccccc12`: the Potency entry is “inactive”.

Turning to `O=C(O)CCCC(=O)O`, the Potency entry was “inactive”.

With `CC(=O)Oc1c(C)c(C)c2c(c1C)CC[C@@](C)(CCC[C@H](C)CCC[C@H](C)CCCC(C)C)O2`, the Potency entry was “inactive”.

On to `CNC[C@H](O)c1ccc(O)c(O)c1`, for which the Potency is 4.33 µM (active) and the activation was -0.635% [at 19 µM].

For the origin of these results see PubChem BioAssay (Tox21).
